# TDP-43 yeast inh = TDP-43 toxicity inhibition in yeast; TDP-43 expressing yeast growth rescue, BacTiter-Glo, 24 h; Potency, µM (series often up to 46.1 µM), hits mostly activators; 410,000 compounds, 1.8% hits; note: nearly all actives have a fitted effect of over 50% in size
#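 Readout is BacTiter-Glo luminescence of cell growth, so inhibitors register as activators. TDP-43-expressing yeast at OD600=0.02 in galactose medium, after raffinose pregrowth to mid-log, were incubated with compound for 24 hr at 30 deg C.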
# aSyn yeast inh = rescues yeast growth from alpha-synuclein toxicity; 370,000 compounds, 0.14% hits; Potency, µM (series often up to 46.1 µM), usual class: activators; Yeast expressing alpha-synuclein, growth rescue, BacTiter-Glo, 24 h; note: nearly all actives have a fitted effect of over 65% in size
#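 Rescue of yeast growth: cells expressing toxic alpha-synuclein, induced in galactose at OD600 0.02, incubated with compound 24 h at 30 C. ATP luminescence quantified growth; inhibitors of toxicity appear as activators.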
# Abeta rescue = restores growth of yeast expressing A-beta42 peptide. Potency, µM (doses to about 46.1 µM), actives largely listed as activators. 410,000 compounds, 0.063% hits. AID 1347071. yeast expressing A-beta42, growth rescue, OD600, 48 h; response scale: 0% DMSO, 100% iron-clioquinol control; note: nearly all actives have a fitted effect of over 55% in size
#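 Yeast A-beta toxicity model in growth medium with pinned compounds, 48 h at 30 C; growth read as absorbance at 600 nm. Normalized to FeCl3/clioquinol equimolar mix (positive) and DMSO (negative).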
# FUS yeast rescue = suppressors of FUS proteinopathy in yeast. S. cerevisiae FUS-expressing, growth rescue, OD600, 24 h. Potency, µM (doses to about 76.6 µM), hits mostly activators. 390,000 compounds, 0.24% hits; note: nearly all actives have a fitted effect of over 55% in size
#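 Toxicity suppression screen in FUS-yeast. Cells induced with 2% galactose, starting OD 0.005, treated 24hr at 30C with compounds at multiple final concentrations; growth by OD600.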
# Mito fusion act = mitochondrial division inhibition or fusion activation; S. cerevisiae fusion-defective mutant growth rescue, CellTiterGlo 48 h; 320,000 compounds, 0.23% hits; Potency, µM (highest dose often 46.1 µM), actives largely listed as activators; note: nearly all actives have a fitted effect of over 45% in size
#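 Temperature-sensitive fusion-defective S. cerevisiae (e.g. fzo1-1, mgm1-5) were grown with compound in YPEG medium (3% ethanol, 3% glycerol) for 48 hours at 37C. Growth rescue was measured as viability by CellTiterGlo luminescence after 10 minutes at ambient.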
# Numbers stand for hits; i = inactive; ? = inconclusive; nt = no result shown. Compounds with a hit are over-represented: about 2.2% of the library has one in this group of screens. Calls come from the whole dose curve; as a rule, active = well fitted curve in the direction sought with a large enough effect; inconclusive = small, poorly fitted or top-dose-only effect, or another doubt; inactive = no such curve, though single readings can be large; an effect the other way counts as inactive or inconclusive.
SMILES,TDP-43 yeast inh,aSyn yeast inh,Abeta rescue,FUS yeast rescue,Mito fusion act
COc1ccc(CNC(=O)c2cnn3c(C)c(Cc4ccc(F)cc4)c(C)nc23)cc1,?,nt,i,i,nt
O=[N+]([O-])c1cccc(O)c1,?,i,i,i,i
CC1=CC2OC3CC4OC(=O)C=CC=CC(=O)OCCC(C)C(O)C(=O)OCC2(CC1O)C4(C)C31CO1 (configuration not stated),13µM,?,i,nt,nt
CCOC(=O)c1c(NC(NC(=O)CF)C(Cl)(Cl)Cl)sc2c1CCCC2 (configuration not stated),22µM,i,i,i,i
O=C(CCn1c(=O)oc2ccccc21)N1CCN(C(c2ccccc2)c2ccccc2)CC1,i,i,i,i,?
Cc1cc(C(=O)O)c(C)n1C1CC1,i,i,i,i,i
COc1ccc(C(=O)Nc2ccc(Cl)cc2C(=O)c2ccccc2)c(OC)c1,i,nt,i,?,nt
Cc1cccc(N2CCN(C(=O)CCNS(=O)(=O)c3ccc4c(c3)oc(=O)n4C)CC2)c1C,i,i,i,i,20µM
COc1ccccc1C(=O)Nc1nnc(-c2ccc(Cl)cc2)o1,13µM,i,i,i,i
Cc1ccccc1-n1nc(C)c2c1NC(=O)CSC2c1ccccc1C(F)(F)F (configuration not stated),35µM,nt,i,i,nt
Nc1ccc2c(c1)Cc1ccccc1-2,i,i,i,i,i
CCCc1cc(N2CCN(c3ccc(OC)cc3)CC2)n2cnnc2n1,?,nt,i,i,nt
Nc1ccc2c(c1)Cc1cc([N+](=O)[O-])ccc1-2,8.9µM,?,i,i,i
COc1ccc(C=C2C(=O)NC(=S)NC2=O)cc1OC,i,i,i,i,nt
O=C1NC(=O)C(=Cc2ccc(Oc3ccc([N+](=O)[O-])cc3)cc2)C(=O)N1,16µM,i,i,i,i
C[C@@H]1CC[C@H]2[C@@H](C)C(=O)O[C@@H]3O[C@@]4(C)CC[C@@H]1[C@]32OO4,4.5µM,i,i,i,i
CC(=O)O[C@H](CC(=O)O)C[N+](C)(C)C,?,i,i,i,i
O=[N+]([O-])c1ccc2c(c1)Cc1cc(O)ccc1-2,3.5µM,i,i,nt,nt
C#CCCC[C@@H]1OC(=O)CNC(=O)C([C@@H](C)CC)NC(=O)[C@@H]2CCCN2C(=O)C([C@@H](C)CC)OC(=O)[C@H](Cc2ccccc2)N(C)C(=O)[C@H](C(C)C)NC(=O)C1(C)C (some centres not stated),i,i,i,7.9µM,nt
COc1ccc(Br)cc1C1SCC(=O)Nc2c1c(C)nn2-c1ccccc1C (configuration not stated),i,nt,i,i,nt
CCN(CC)CCSc1nc2ccccc2c(=O)n1-c1ccc(Cl)cc1,i,nt,i,i,nt
COc1cc(C=C2C(=O)NC(=O)NC2=O)ccc1OCc1ccc([N+](=O)[O-])cc1,11µM,i,i,i,i
CCC(C(=O)Nc1ccccc1F)N1C(=O)CN=C(c2ccccc2)c2ccccc21 (configuration not stated),?,nt,i,i,nt
O=C(Nc1ccc(Cl)cc1)Nc1nccs1,20µM,i,i,i,i
C[C@@H]1CCC2[C@@H](C)C(=O)O[C@@H]3OC4(C)CCC1[C@@]23OO4 (some centres not stated),7.9µM,i,i,i,nt
SMILES,TDP-43 yeast inh,aSyn yeast inh,Abeta rescue,FUS yeast rescue,Mito fusion act
O=C1NC(=O)C(=Cc2ccccc2OCCOc2ccc([N+](=O)[O-])cc2)C(=O)N1,i,i,i,i,i
Cc1cccc(NC(=O)COC(=O)c2cc(C)n(C3CC3)c2C)c1,35µM,i,i,i,i
C=CCN(C1=NCCN1)c1c(Cl)cccc1Cl,nt,i,nt,nt,i
Nc1c(C(=O)OC2CCCCC2)c2nc3ccccc3nc2n1CC1CCCO1 (configuration not stated),28µM,i,i,i,i
c1ccc(-c2ccc(C(c3ccccc3)n3ccnc3)cc2)cc1 (configuration not stated),6.3µM,?,i,i,14µM
CCC(C)NC(=O)CCC(=O)OC1O[C@H]2OC3(C)CC[C@H]4[C@H](C)CCC(C1C)C24OO3 (some centres not stated),35µM,i,i,i,i
